From PubChem BioAssay (Tox21)
Results filed as inconclusive are left out. Calls of active or inactive are those of the source. Unless noted, calls come from the whole dose curve; as a rule, active = well fitted curve in the direction sought with a large enough effect in the repeat runs; inconclusive = weak or mixed curves; inactive = no such curve, though single readings can be large; an effect the other way counts as inactive or inconclusive.

Columns and labels:
[1] = qHTS assay to identify small molecule agonists of the hypoxia (HIF-1) signaling pathway - cell viability counter screen (AID 1224844; calls by dose curve; note: nearly all actives have a fitted effect of over 50% in size; note: potency is the fitted concentration of half-maximal effect)
How it was run: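 Viability counter screen: HRE-bla ME-180 cells plated 5 hrs before compound addition, treated 17 hrs at 37C and 5% CO2, then CellTiter-Glo added after the FRET reporter read; luminescence after 30 min.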

[2] = qHTS assay to identify small molecule agonists of the hypoxia (HIF-1) signaling pathway (AID 1224846; active = well fitted activation curve with a large enough effect in the signal ratio in the repeat runs, not every such curve was filed as active; the % refers to the signal ratio)
How it was run: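 Agonist mode reporter screen. ME-180 cells stably expressing bla under HRE control received test compounds in DMSO for 17 hrs (37C, 5% CO2), and beta-lactamase activity was then detected with the CCF4-AM FRET substrate.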

[3] = qHTS assay to identify small molecule agonists of H2AX - cell viability counter screen (AID 1224847; calls by dose curve; note: top concentration of the series differs between compounds; nearly all actives have a fitted effect of over 30% in size)
How it was run: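 Viability of CHO-K1 (wild type) cells after 3 hr compound exposure was measured by CellTiter-Glo luminescence.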

[4] = qHTS assay to identify small molecule antagonists of the estrogen related receptor (ERR) signaling pathway from Tox21 library (AID 1224848); note: nearly all actives have a fitted effect of over 50% in size; note: potency is the fitted concentration of half-maximal effect
How it was run: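 Compounds dissolved in DMSO are pin-transferred onto ERR reporter cells (2,000 per well) that have settled for 6 h at 37 C. Plates then incubate 18 h at 37 C before ONE-Glo luciferase reagent and a luminescence read 30 min later.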

[5] = qHTS assay to identify small molecule agonists of the estrogen related receptor (ERR) signaling pathway from Tox21 library (AID 1224849; calls by dose curve; note: nearly all actives have a fitted effect of over 15% in size); conditions: ERR reporter cell line, ONE-Glo luciferase, 18 h; at 92.4 µM (top of the series) unless noted
How it was run: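 Quantitative HTS in agonist format: NTP ERR cell line, compounds transferred in DMSO after 6 h plating, 18 h incubation at 37 C, ONE-Glo luminescence endpoint.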

[6] = qHTS RealTime-Glo MT Cell Viability Assay in HepG2 cells - 24 hour (AID 1224867); note: nearly all actives have a fitted effect of over 50% in size; note: potency is the fitted concentration of half-maximal effect
How it was run: (§1)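 Cell number in HepG2 cultures estimated from NanoLuc luminescence generated by metabolic reduction of a prosubstrate by living cells. The homogeneous, nonlytic format allowed repeated reads at 0, 8, 16, 24, 32 and 40 h of compound exposure.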

[7] = qHTS RealTime-Glo MT Cell Viability Assay in HEK293 cells - 32 hour (AID 1224868); note: nearly all actives have a fitted effect of over 50% in size; note: potency is the fitted concentration of half-maximal effect
How it was run: (§2)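 Homogeneous bioluminescent viability format in HEK293 cells (600 cells/well). Following 5 h at 37 C/5% CO2, 23 nL compound was pintooled; the signal was measured repeatedly during 40 h incubation.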

[8] = A CellTox Green Cytotoxicity Assay to monitor cytotoxicity in HEK293 cells - 0 hour (AID 1224869); note: nearly all actives have a fitted effect of over 50% in size
How it was run: (§3)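 Dead-cell fluorescence measured kinetically: asymmetric cyanine dye, HEK293, 600 cells/well, 5 h settle, 23 nL cpd/DMSO, 37 C, reads 0–40 h every 8 h.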

[9] = qHTS RealTime-Glo MT Cell Viability Assay in HepG2 cells - 40 hour (AID 1224870); note: nearly all actives have a fitted effect of over 50% in size; note: potency is the fitted concentration of half-maximal effect
How it was run: (§4)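 HepG2 cells (600/well) mixed with RealTime-Glo MT reagent, settled 5 h at 37 C/5% CO2 before compound addition. Nonlytic NanoLuc luminescence from viable-cell prosubstrate reduction read repeatedly during 40 h treatment at 37 C.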

[10] = A CellTox Green Cytotoxicity Assay to monitor cytotoxicity in HEK293 cells - 40 hour (AID 1224871); note: nearly all actives have a fitted effect of over 45% in size; note: potency is the fitted concentration of half-maximal effect
How it was run: as §3

[11] = qHTS RealTime-Glo MT Cell Viability Assay in HEK293 cells - 16 hour (AID 1224872); note: nearly all actives have a fitted effect of over 50% in size; note: potency is the fitted concentration of half-maximal effect
How it was run: as §2

[12] = qHTS RealTime-Glo MT Cell Viability Assay in HepG2 cells - 8 hour (AID 1224873); note: nearly all actives have a fitted effect of over 55% in size; note: potency is the fitted concentration of half-maximal effect
How it was run: as §4

[13] = qHTS RealTime-Glo MT Cell Viability Assay in HEK293 cells - 40 hour (AID 1224874); conditions: RealTime-Glo luminescence; max response: hits give low values; note: nearly all actives have a fitted effect of over 50% in size; note: potency is the fitted concentration of half-maximal effect
How it was run: (§5)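 600 HEK293 cells per well, dispensed already mixed with RealTime-Glo MT reagents. Compound dosing came 5 h later. The same wells were read for luminescence at 0, 8, 16, 24, 32 and 40 h of exposure at 37 C.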

[14] = A CellTox Green Cytotoxicity Assay to monitor cytotoxicity in HEK293 cells - 24 hour (AID 1224875); note: nearly all actives have a fitted effect of over 45% in size; note: potency is the fitted concentration of half-maximal effect
How it was run: as §3

[15] = A CellTox Green Cytotoxicity Assay to monitor cytotoxicity in HepG2 cells - 16 hour (AID 1224876); note: nearly all actives have a fitted effect of over 45% in size; note: potency is the fitted concentration of half-maximal effect
How it was run: (§6)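 First, HepG2 cells (600/well) mixed with reagent were plated; second, after 5 h at 37 C they received compounds via pintool; third, fluorescence was measured at 0 h through 40 h at 8 h intervals.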

[16] = qHTS RealTime-Glo MT Cell Viability Assay in HepG2 cells - 32 hour (AID 1224877); note: nearly all actives have a fitted effect of over 55% in size; note: potency is the fitted concentration of half-maximal effect
How it was run: as §1

[17] = A CellTox Green Cytotoxicity Assay to monitor cytotoxicity in HepG2 cells - 24 hour (AID 1224878); note: nearly all actives have a fitted effect of over 45% in size; note: potency is the fitted concentration of half-maximal effect
How it was run: as §6

[18] = A CellTox Green Cytotoxicity Assay to monitor cytotoxicity in HepG2 cells - 40 hour (AID 1224879); note: nearly all actives have a fitted effect of over 40% in size; note: potency is the fitted concentration of half-maximal effect
How it was run: as §6

[19] = qHTS RealTime-Glo MT Cell Viability Assay in HEK293 cells - 0 hour (AID 1224880)
How it was run: as §5

[20] = qHTS assay to identify small molecule agonists of H2AX (AID 1224845; active = well fitted activation curve with a large enough effect in the signal ratio in the repeat runs, not every such curve was filed as active; the % refers to the signal ratio; note: potency is the fitted concentration of half-maximal effect)
How it was run: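 Wild-type CHO-K1 cells, plated overnight, exposed 3hr at 37C to 15 concentrations (0.76% DMSO final). Lysed, then HTRF anti-pH2AX (S139) cryptate and anti-H2AX-d2 antibodies, 24 hr room temperature; 665/620 nm emission read.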
% is set by controls: 0 for no effect and ±100 for the full control effect.

CNC(=O)/C=C(\C)OP(=O)(OC)OC
inactive: Potency [1] | Potency [2] | Potency [3] | Potency [4] | activity change, positive = activation [5] -0.497% | Potency [6] | Potency [7] | Potency [8] | Potency [9] | Potency [10] | Potency [11] | Potency [12] | max response [13] 6.16% | Potency [14] | Potency [15] | Potency [16] | Potency [17] | Potency [18] | Potency [19]

Cc1cc(C2CC2)nc(Nc2ccccc2)n1
active: Potency [7] 24500 nM | Potency [11] 21900 nM | Potency [13] 21900 nM
inactive: Potency [1] | Potency [2] | Potency [4] | Potency [8] | Potency [9] | Potency [14] | Potency [19]

N#Cc1c2ccccc2cc2ccccc12
inactive: Potency [1] | Potency [20] | Potency [4] | activity change, positive = activation [5] 3.94% | Potency [6] | Potency [7] | Potency [8] | Potency [9] | Potency [10] | Potency [11] | Potency [12] | max response [13] -9.07% | Potency [14] | Potency [15] | Potency [16] | Potency [17] | Potency [19]

Cc1ccc([N+](=O)[O-])[c]2c1[O][Hg]2
inactive: Potency [8] | Potency [19]
active: Potency [1] 2130 nM | Potency [20] 695 nM | Potency [6] 2390 nM | Potency [7] 3790 nM | Potency [9] 3010 nM | Potency [10] 674 nM | Potency [11] 3380 nM | Potency [12] 2130 nM | Potency [13] 3010 nM | Potency [14] 1510 nM | Potency [16] 2390 nM | Potency [18] 1900 nM

c1csc(-c2ccc(-c3cccs3)s2)c1
inactive: Potency [1] | Potency [20] | Potency [3] | Potency [6] | Potency [7] | Potency [8] | Potency [9] | Potency [10] | Potency [11] | Potency [12] | max response [13] -2.2% | Potency [16] | Potency [17] | Potency [18] | Potency [19]

O=[N+]([O-])c1cccc2cccc([N+](=O)[O-])c12
inactive: Potency [1] | Potency [2] | Potency [3] | Potency [6] | Potency [7] | Potency [8] | Potency [9] | Potency [10] | Potency [11] | Potency [12] | Potency [14] | Potency [15] | Potency [16] | Potency [17] | Potency [18] | Potency [19]

CCc1cccc(C)c1N(C(=O)CCl)[C@@H](C)COC
active: Potency [1] 49000 nM | Potency [15] 49000 nM | Potency [17] 49000 nM | Potency [18] 49000 nM
inactive: Potency [2] | activity change, positive = activation [5] -67.3% | Potency [7] | Potency [8] | Potency [9] | Potency [11] | Potency [19]

Brc1ccc(Oc2ccc(Br)cc2Br)c(Br)c1
inactive: Potency [1] | Potency [20] | activity change, positive = activation [5] 13% | Potency [6] | Potency [8] | Potency [9] | Potency [10] | Potency [12] | Potency [14] | Potency [15] | Potency [16] | Potency [17] | Potency [18] | Potency [19]
active: Potency [7] 49000 nM | Potency [13] 49000 nM

[Cl][Hg][c]1ccccc1
inactive: Potency [20] | Potency [8]
active: Potency [1] 1380 nM | Potency [6] 2750 nM | Potency [7] 1100 nM | Potency [9] 3090 nM | Potency [10] 1230 nM | Potency [11] 1380 nM | Potency [12] 2750 nM | Potency [13] 1100 nM | Potency [14] 2190 nM | Potency [15] 2750 nM | Potency [16] 2750 nM | Potency [18] 2190 nM

O=c1c2ccccc2c(=O)c2c1cc(Cl)c1[nH]c3c([nH]c12)c(Cl)cc1c(=O)c2ccccc2c(=O)c13
inactive: Potency [1] | Potency [2] | Potency [3] | Potency [4] | activity change, positive = activation [5] -7.42% | Potency [6] | Potency [7] | Potency [8] | Potency [9] | Potency [10] | Potency [11] | Potency [12] | max response [13] 12.8% | Potency [14] | Potency [15] | Potency [16] | Potency [18] | Potency [19]

CN(C)c1ccc(N)cc1
inactive: Potency [1] | Potency [2] | Potency [8] | Potency [9] | Potency [14] | Potency [15] | Potency [16] | Potency [18]
active: Potency [7] 24000 nM | Potency [11] 42600 nM | Potency [13] 47800 nM

CC(=O)C(Cl)C(=O)N(C)C (stereo not drawn)
active: Potency [1] 43600 nM
inactive: Potency [2] | Potency [3] | Potency [6] | Potency [7] | Potency [8] | Potency [9] | Potency [11] | Potency [12] | max response [13] 3.79% | Potency [14] | Potency [16] | Potency [17] | Potency [18] | Potency [19]

[F][Sn]([c]1ccccc1)([c]1ccccc1)[c]1ccccc1
active: Potency [1] 549 nM | Potency [20] 1420 nM | Potency [4] 545 nM | Potency [6] 436 nM | Potency [7] 436 nM | Potency [9] 219 nM | Potency [10] 1550 nM | Potency [11] 549 nM | Potency [12] 1740 nM | Potency [13] 436 nM | Potency [14] 3470 nM | Potency [15] 1740 nM | Potency [16] 347 nM | Potency [17] 2190 nM | Potency [18] 692 nM
inactive: activity change, positive = activation [5] -81.3% | Potency [8] | Potency [19]

Oc1ccc2[nH]cc(CCCCN3CC=C(c4ccccc4)CC3)c2c1
active: Potency [7] 23900 nM | Potency [11] 9520 nM | Potency [17] 19000 nM | Potency [18] 23900 nM
inactive: Potency [1] | Potency [2] | Potency [6] | Potency [8] | Potency [9] | Potency [12] | Potency [14] | Potency [15] | Potency [16] | Potency [19]
